From the supplement of paper PMC12636033
± gives the standard deviation of the averaged measurements. Over roughly 33,000 sequences, “E-score (rank enrichment, -0.5 to 0.5)” has its median near -0.0075; the highest 2% begin near 0.23. The sample as a whole holds a higher share of the highest values than the screen did.

What follows are sequences tested on WT Max(13-93) synthetic (M65Nle) (assay: PBM 8-mer E-score (E-score (rank enrichment, -0.5 to 0.5)); higher = stronger preferential binding).
Procedure: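 Protein binding microarray (universal PBM chip covering all 10-mers in fixed probe flanks) with chemically synthesized human Max(13-93) bHLH-LZ analogs (not full-length Max) bearing noncanonical residues (hArg, Tha, Aib, Nle at 65) and aromatic Cys staples. Read-out per 8-mer (and its reverse complement): E-score (rank-based enrichment, -0.5 to 0.5) and Z-score of median probe intensity.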

Sequence | PBM 8-mer E-score
ATTTAATA | 0.23 ± 0.013
AATTATCG | 0.132 ± 0.064
GGCTGGAA | -0.0381 ± 0.036
AGATGGAC | -0.09113 ± 0.00061
ACCGCGTG | 0.365 ± 0.056
AACACCGG | -0.157 ± 0.029
ACACTAGG | -0.0884 ± 0.012
AATAATAA | 0.242 ± 0.013
GTGATTTA | 0.27 ± 0.0069
TGCTTGAA | 0.0947 ± 0.15
AGATGGCC | -0.092 ± 0.12
ATGCGATG | 0.054 ± 0.083
GATGTGCA | 0.052 ± 0.059
CGTTGCAA | -0.0452 ± 0.0072
CCATTGGG | -0.154 ± 0.1
CCTTTTTA | 0.171 ± 0.029
CCATGCAA | 0.127 ± 0.083
ACGTGCTG | 0.212 ± 0.025
AATGCAAA | 0.143 ± 0.091
ACAACACG | 0.261 ± 0.034
ATGCAACC | 0.244 ± 0.066
AGGAGGAC | -0.0293 ± 0.04

Sequence | PBM 8-mer E-score
ATTAAGTC | 0.2923 ± 0.0026
ATATTAGG | 0.244 ± 0.036
CCTGGCCG | -0.194 ± 0.086
TGACCCAA | 0.106 ± 0.036
CTGTCATA | 0.113 ± 0.023
GTGTGCCA | -0.0682 ± 0.094
ACATGGCG | 0.183 ± 0.026
ACGTGCCC | 0.247 ± 0.032
ACGACCAA | -0.0717 ± 0.22
AGTTCCTA | -0.0137 ± 0.1
TCAAACCA | 0.172 ± 0.063
CCGCACTC | -0.0409 ± 0.033
GGTTATCA | 0.232 ± 0.078
CCATTAGA | -0.222 ± 0.029
ACGTGGAA | 0.271 ± 0.053
CAAACCTA | 0.0613 ± 0.11
ATACCAAA | 0.124 ± 0.029
GATAATTA | 0.157 ± 0.17
ACTCTGAA | -0.0606 ± 0.013
CGAAACGC | -0.14 ± 0.0054
CCTAAGCC | -0.125 ± 0.096
CAATCTCA | 8e-05 ± 0.15

Sequence | PBM 8-mer E-score
CTATGTCA | 0.0959 ± 0.026
GGCGGATA | -0.183 ± 0.13
CGACTAAA | -0.00903 ± 0.06
GAACATAA | 0.16 ± 0.059
GTAACAAA | 0.126 ± 0.0055
AATATAGA | 0.277 ± 0.044
TATGAATA | 0.151 ± 0.12
CTCATAGA | -0.0903 ± 0.024
CATAAATA | 0.313 ± 0.0091
AGTTGCTC | -0.143 ± 0.047
ATGTATGC | 0.166 ± 0.0091
AAGGCAAG | 0.149 ± 0.045
ACGTGTCG | 0.339 ± 0.0083
ATCAGACG | -0.142 ± 0.13
CGTACAAC | 0.112 ± 0.047
GCGTGGAC | 0.122 ± 0.16
CCCATGTA | 0.0146 ± 0.049
CATGACAG | 0.0777 ± 0.066
CATGCCCA | 0.00676 ± 0.079
CGCAATAG | -0.129 ± 0.02
ATGATGAG | 0.0781 ± 0.012
CCGACGCC | -0.139 ± 0.013

Sequence | PBM 8-mer E-score
CATCCAAG | -0.0693 ± 0.012
AATTAAAC | 0.218 ± 0.018
TTAGCGAA | -0.0471 ± 0.069
CCGCACAA | -0.0967 ± 0.091
CACATACA | 0.00143 ± 0.16
CCAGCATA | 0.0104 ± 0.015
ATAATCAG | 0.256 ± 0.14
CAACCACA | -0.0966 ± 0.041
ATGTTCCC | 0.0189 ± 0.083
AGATGTAA | 0.114 ± 0.043
ACGTGGGC | 0.33 ± 0.012
GACAACGC | 0.1 ± 0.061
AATCATGA | 0.134 ± 0.038
ACAAAACG | 0.152 ± 0.068
CACACGAC | 0.13 ± 0.11
ATCGCGCA | -0.034 ± 0.026
CTTTAAAC | 0.143 ± 0.0068
CAAATTCA | -0.0652 ± 0.032
ACAGTCCG | -0.0248 ± 0.0053
CGCCCGTC | -0.106 ± 0.034
